An excerpt weighted towards active compounds, which were near 2.9% of everything screened.
GALC G270D up: raises human GALC G270D mutant activity in cells. P54803. 145M-Twi-hGALC-G270D cells (Twitcher mouse brain line with human GALC G270D), HMU-beta-Gal fluorescence, 48 h. Potency, µM (titrated, usually from 57.5 µM), most hits filed as activators. actives 0.1% (n = 45,000); further: potency means the concentration at half of the fitted maximal effect; 0% is about no effect; nearly all actives have a fitted effect of over 65% in size
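Fluorogenic HMU-b-Gal hydrolysis (0.1 mM final, pH 5.2 citrate-phosphate with 1 mg/mL sodium taurocholate; carbonate stop buffer) measures mutant GALC activity after compound treatment of live 145M-Twi Twitcher brain cells stably carrying human GALC-G270D, with wild-type GALC line alongside; activation sought.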
TSG101-PTAP inh: TSG101-PTAP interaction inhibition, HIV-1 budding | Fluorescence polarization, FITC-PTAP peptide/Tsg101, 20 min | 44,000 tested, under 10 active | Potency, µM (titrated, usually from 115 µM), usual class: inhibitors; further: potency means the concentration at half of the fitted maximal effect; 0% is about no effect
Target sequence (Q99816 whole entry, looked up): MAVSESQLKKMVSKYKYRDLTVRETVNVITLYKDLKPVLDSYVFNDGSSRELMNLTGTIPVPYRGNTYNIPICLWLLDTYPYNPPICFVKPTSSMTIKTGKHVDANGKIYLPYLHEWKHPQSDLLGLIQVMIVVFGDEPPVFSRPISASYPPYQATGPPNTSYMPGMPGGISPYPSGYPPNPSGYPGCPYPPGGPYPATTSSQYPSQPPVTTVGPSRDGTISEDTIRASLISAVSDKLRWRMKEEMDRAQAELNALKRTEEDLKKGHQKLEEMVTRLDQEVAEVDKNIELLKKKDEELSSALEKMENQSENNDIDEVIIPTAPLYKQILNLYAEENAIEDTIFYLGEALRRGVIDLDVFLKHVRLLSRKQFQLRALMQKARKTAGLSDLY
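Read-out is FITC fluorescence polarization. Compounds were added to Tsg101 binding domain (10 uM final), then FITC-PTAP peptide (50 nM final), 20 min at r.t. Total S+P intensity flags fluorescent compounds.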
GPR32 ag: agonists of human resolvin D1 receptor DRV1 (GPR32). O75388. actives 2.5% (n = 48,000). activation, % at 76.9 µM. CHO-K1 GPR32 beta-arrestin PathHunter luminescence, 90 min; zero percent set by DMSO-only wells;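 active means activation of at least 60% and not above a set upper limit, about 1 call in 100 departs from these limits; inconclusive means activation of 40% to 60%, or above that upper limit; inactive means activation under 40%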; further: 0% is about no effect
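CHO-K1 cells stably expressing ProLink-tagged GPR32 and Enzyme Activator-tagged beta-arrestin were seeded at 2,500 cells/well overnight, exposed to compounds for 90 min at 37 °C, then read by beta-Gal complementation chemiluminescence after 1 h detection reagent.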
B2AR arrestin ag: ADRB2 beta-arrestin recruitment; Potency, µM (highest dose often 46.1 µM), hits mostly activators; 44,000 tested, under 10 active; AID 1347077; P07550; HTLA Tango cells, beta-arrestin recruitment, luciferase luminescence, 18 h;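 further: potency means the concentration at half of the fitted maximal effect; 0% = DMSO and full agonism = EC100 isoproterenol or metaproterenol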
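Tango cell line, 1% FBS DMEM; cpd titration up to 46 microM; 18 hr, 37 degrees C, 5% CO2. Luciferin/ATP substrate mix added, 15 min RT, luminescence. %Activity, CRC fitting, curve-class categorization.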
Active calls of the source: *; i = inactive; ? = inconclusive; / = no result shown. Unless noted, the call rests on the fitted dose curve; in most records, active means well fitted curve in the direction sought with a large enough effect; inconclusive means small, poorly fitted or top-dose-only effect, or another doubt; inactive means no such curve, though single readings can be large; an effect the other way counts as inactive or inconclusive.

SMILES	GALC G270D up	TSG101-PTAP inh	GPR32 ag	B2AR arrestin ag
Cc1ccc(CNc2ncnc3c2cnn3-c2ccc(C)cc2C)cc1	i	i	61.2*	i
CCN1CCN(C(=O)Cn2c(-c3cccs3)cc3cc(Cl)ccc32)CC1	i	i	-6.3	i
O=C(COc1ccccc1)NC1CC(=O)N(c2ccc3c(c2)OCCO3)C1 (centres undefined)	i	i	-1.3	i
O=C(c1ccc(CSc2nc3ccncc3n2Cc2cccc(F)c2)cc1)N1CCCCC1	i	i	38.0	i
Cc1cccc(N2CCN(C(=O)c3cc4ccc5cccnc5c4[nH]3)CC2)c1C	i	i	-18.2	i
COc1ccccc1C(=O)Nc1cc2c(cc1N1CCOCC1)n(C)c(=O)n2C	/	i	-5.2	i
O=C(CC1(O)C(=O)N(CCc2ccccc2)c2ccc(Br)cc21)c1ccccc1 (centres undefined)	i	i	60.3*	i
COc1cc(C2c3c(-c4cc(C)ccc4O)n[nH]c3C(=O)N2CCCO)ccc1OCCC(C)C (centres undefined)	i	i	102.0*	i
CC1CCc2c(sc3nnn(CC(=O)Nc4c(C(C)C)cccc4C(C)C)c(=O)c23)C1 (centres undefined)	i	i	-9.8	i
O=c1oc2c(CN3CCOCC3)c(O)ccc2cc1-c1ccccc1	25.1µM*	i	-36.5	i
CCCOC(=O)c1cccc(Nc2nc(CCC)cc(=O)[nH]2)c1	/	i	86.9*	i
CCN1C(=O)CC(C(=O)Nc2ccc(OC)cc2)SC1=Nc1ccc(C)c(C)c1 (centres undefined)	i	i	13.2	i
Cc1cccc(C(=O)Nc2ccc(C(=O)OCc3cc(=O)n4nc(C5CC5)sc4n3)cc2)c1	i	i	-5.9	i
CCn1c(=O)c2c(nc(C=Cc3ccc(OC)c(OC)c3)n2C)n(CC)c1=O	i	/	-16.0	/
CC(=O)c1cc(C(=O)Nc2cccc(C)c2)c2ccccn12	i	i	-4.6	i
CCOC(=O)c1ccc(NC(=O)Cn2nc(SC)c(S(=O)(=O)c3ccc(Cl)cc3)c2N)cc1	i	i	69.5*	i
CN1CCN(C(=O)c2cnn(-c3cccc(F)c3)c2C2CCN(C(=O)OC(C)(C)C)CC2)CC1	i	i	-11.6	i
COc1ccc(CCNC(=O)CSc2cn(CCNC(=O)c3ccc(OC)c(OC)c3)c3ccccc23)cc1OC	i	i	7.1	i
COC(=O)c1cc(Nc2nc3ccccc3nc2NS(=O)(=O)c2ccc(C)cc2)ccc1Cl	i	i	98.8*	i
CCOC(=O)c1ccc(NC(=O)c2cnc(N3CCCC3)nc2C)cc1	i	i	96.4*	i
Cc1c(C(=O)OC2CCCCCC2)[nH]c2c1C(=O)CC(c1ccccc1)C2 (centres undefined)	i	i	78.6*	i
CCCCOc1ccc(C(=O)N2CCN(CCc3ccccn3)CC2)cc1	8.91µM*	i	17.0	i
Cc1ccc(Cl)cc1NC(=O)CSc1nc(C)c(C)c(C)c1C#N	i	i	115.2*	i
CCOc1cc(C(=O)Nc2ccc(NC(=O)c3cc4ccccc4o3)c(OC)c2)cc(OCC)c1OCC	i	i	105.2*	i
COc1cc2nc(Nc3cccc(C)c3)nc(N)c2cc1OC	i	i	10.0	i
SMILES	GALC G270D up	TSG101-PTAP inh	GPR32 ag	B2AR arrestin ag
CCCCn1c(NCc2ccc(OC)cc2O)nc2ccccc21	i	i	70.1*	i
Cc1noc(C)c1S(=O)(=O)Nc1ccc(C(=O)Nc2ccc(C(C)C)cc2)cc1	i	i	91.0*	i
CC1CCN(C(=O)CSc2nnc(-c3ccccc3)o2)CC1	i	i	-8.1	i
CC(C)(C)C(=O)Nc1ccc2nc(SCc3ccccc3)sc2c1	i	i	120.0*	i
Cc1oc(-c2ccccc2)nc1CNC(=O)Nc1ccccc1	i	i	?	i
Cc1nc2cccnc2n1C1CCN(C(=O)Nc2ccc(Cl)cc2)CC1	i	i	87.7*	i
COCCN1C(=O)c2[nH]nc(-c3cc(C)ccc3O)c2C1c1ccc(C(C)C)cc1 (centres undefined)	i	i	25.2	i
COc1ccc(OCC(=O)Nc2cc(-c3cccc(Cl)c3)nn2-c2ccccc2)cc1	i	i	100.2*	i
CN(CCCNC(=O)c1cc2c(Cl)nc3ccccc3c2s1)Cc1ccccc1	i	i	-13.9	i
CCC(=O)N1CCc2cc(S(=O)(=O)CCC(=O)Nc3ccc(Cl)c(C(F)(F)F)c3)ccc21	i	i	88.1*	i
CC(=O)/C=C/C=C1/C2CCC(C2)C1(C)C (centres undefined)	i	/	-13.9	/
Cc1ccc(OCC(=O)Nc2cc(-c3cccc(C)c3)nn2-c2ccccc2)cc1	i	i	-20.0	i
CCCCC(=O)OCC(=O)[C@H]1[C@H](C)C[C@H]2[C@@H]3C[C@H](F)C4=CC(=O)C=C[C@]4(C)[C@@]3(F)[C@@H](O)C[C@@]21C	i	/	36.7	/
Cc1n[nH]c(C)c1S(=O)(=O)N(CC(=O)Nc1ccc(C(F)(F)F)cc1)c1ccc(C(C)C)cc1	i	i	12.4	i
Cc1ccc(-n2ncc3c(NCCc4ccccc4)ncnc32)cc1	i	i	93.5*	i
Cc1ccc(NC(=O)CSc2c3c(nc4ccccc24)CCCC3)cc1F	i	i	64.6*	i
O=C(Nc1ccc2nc(SCc3ccccc3)sc2c1)c1ccccc1F	i	i	26.6	i
Cc1cc(C)cc(NC(=O)c2ccc3oc(=O)c(S(=O)(=O)c4ccc(F)cc4)cc3c2)c1	i	i	102.8*	i
COc1ccc(OCc2nc(-c3ccc(-n4cccc4)cc3)no2)cc1	i	i	117.2*	i
Cc1ccc(NC(=O)N2CCC(n3c(C)nc4cccnc43)CC2)c(Cl)c1	i	i	1.4	i
C/C=C(/C(=C/C)c1ccc(OC(C)=O)cc1)c1ccc(OC(C)=O)cc1	i	/	42.4	/
COC(=O)c1cc2sc(Cl)cc2n1CC(=O)Nc1cc(OC)cc(OC)c1	i	i	88.5*	i
O=C(Nc1cccc(Cl)c1)C1CCCN(c2ncnc3c2nc2n3CCCCC2)C1 (centres undefined)	i	i	67.2*	i
CCn1c(=O)cc(SCC(=O)NCc2ccc(C)cc2)c2ccccc21	i	i	69.3*	i
Cc1[nH]c2ccccc2c1C1(O)C(=O)N(Cc2ccccc2)c2ccc(Br)cc21 (centres undefined)	i	i	?	i
COc1ccc(-c2nnc(SCC(=O)Nc3ccc(C)c(C)c3)s2)cc1	i	i	115.4*	i

Source: PubChem BioAssay (National Center for Advancing Translational Sciences (NCATS))
